# Measured values taken from PubChem BioAssay (NCATS).
# Results filed as inconclusive are left out. The source made the active and inactive calls. Calls come from the whole dose curve; as a rule, active = well fitted inhibition curve with a large enough effect; inconclusive = small, poorly fitted or top-dose-only effect; inactive = flat fitted curve, though single readings scatter.
# Assay: P-glycoprotein substrates identified in KB-8-5-11 adenocarcinoma cell line, qHTS therapeutic library screen (AID 1346987); note: nearly all actives have a fitted effect of over 65% in size
# Conditions: KB-8-5-11 (P-gp overexpressing) viability, CellTiter-Glo, 72 h; series mostly up to 44.5 µM; activity change, negative = cytotoxicity: at the top concentration
# Method in brief: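 Luminescence from CellTiter-Glo, read 5 min after addition, quantified survival of KB-8-5-11 (P-gp-overexpressing) cells exposed to compounds for 72 h. AC50 was derived from concentration-response curves.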
# % is set by controls: 0 for no effect and ±100 for the full control effect; potency is the fitted concentration of half-maximal effect.
SMILES,Potency,"activity change, negative = cytotoxicity"
CC(C)OC(=O)Nc1ccc2nc(-c3cscn3)[nH]c2c1,4.61 µM (active),–
CC(C)=CCC/C(C)=C/CC/C(C)=C/CC/C=C(\C)CC/C=C(\C)CCC=C(C)C,inactive,–
CCOC(=O)Cc1ccc(-c2ccccc2)cc1,–,-10.6% (inactive)
CC1CCCCN1CCCOC(=O)c1ccccc1 (stereo not drawn),–,26.2% (inactive)
CC(=O)N=c1sc(S(N)(=O)=O)nn1C,–,5.7% [at 17.3 µM] (inactive)
COC1[C@@H](O[C@@H]2O[C@H](C)[C@@H](O[C@H]3C[C@@](C)(O)[C@H](OC(=O)CC(C)C)[C@H](C)O3)[C@H](N(C)C)[C@H]2O)[C@@H](CC=O)C[C@@H](C)[C@@H](O)/C=C/C=C/C[C@@H](C)OC(=O)C[C@H]1OC(C)=O (stereo partly drawn),–,0.975% [at 17.3 µM] (inactive)
CC1(C)S[C@@H]2[C@H](N3C(=O)C(c4ccccc4)NC3(C)C)C(=O)N2[C@H]1C(=O)O (stereo partly drawn),–,-12.9% (inactive)
OC/C=C/c1ccccc1,–,-5.38% (inactive)
CCN(CC)CCOC(=O)c1cccnc1,–,4.62% (inactive)
O=C(O)Cc1nn(Cc2ccc(Br)cc2F)c(=O)c2ccccc12,–,-22.5% (inactive)
[O-][N+](=Nc1ccccc1)c1ccccc1,–,-0.387% (inactive)
C[C@@](Cc1ccc(O)c(O)c1)(NN)C(=O)O,–,-3.59% (inactive)
C=CC1=C(C(=O)O)N2C(=O)[C@@H](NC(=O)/C(=N/OCC(=O)O)c3csc(N)n3)[C@H]2SC1 (stereo in doubt),–,-5.75% [at 17.3 µM] (inactive)
CC(C)(C)CC(C)(C)c1ccc(OCCO)cc1,13 µM (active),–
CC(CNC(=O)c1cccnc1)NC(=O)c1cccnc1 (stereo not drawn),–,-4.55% (inactive)
CNCC(O)c1ccc(OC(=O)C(C)(C)C)c(OC(=O)C(C)(C)C)c1 (stereo not drawn),–,-10.9% [at 17.3 µM] (inactive)
CO/N=C(/C(=O)N[C@@H]1C(=O)N2C(C(=O)O)=C(COC(N)=O)CS[C@H]12)c1ccco1,inactive,–
CC1=C(/C=C/C(C)=C/C=C/C(C)=C/C(=O)Oc2c(C)c(C)c3c(c2C)CC[C@@](C)(CCC[C@H](C)CCC[C@H](C)CCCC(C)C)O3)C(C)(C)CCC1,–,-5.81% (inactive)
OCC1(CO)COC(C(Cl)(Cl)Cl)OC1,–,12.6% (inactive)

SMILES,Potency,"activity change, negative = cytotoxicity"
O=C(O)C1=C(CSc2nnnn2CS(=O)(=O)O)CS[C@@H]2[C@H](NC(=O)[C@H](O)c3ccccc3)C(=O)N12,–,13.6% (inactive)
CC(C)=CCC/C(C)=C/C=C/C(C)=C/C=C/C(C)=C/C=C/C=C(C)/C=C/C=C(C)/C=C/C=C(\C)CCC=C(C)C,–,-10.2% (inactive)
C=C(C)C1CC=C(C)CC1 (stereo not drawn),–,-3.92% (inactive)
Oc1cc(O)cc(O)c1,–,2.01% (inactive)
C[C@H](NCCc1ccc(O)cc1)[C@H](O)c1ccc(O)cc1,–,-7.86% (inactive)
CN1CCCC(CN2c3ccccc3Sc3ccccc32)C1 (stereo not drawn),–,-24.7% (inactive)
OCC(O)CO,–,17.5% (inactive)
CC(C)(C)NCC(O)CSc1nc(-c2ccc(C(N)=O)s2)cs1 (stereo not drawn),–,6.01% (inactive)
NC(=O)c1cc[n+](CC2=C(C(=O)O)N3C(=O)[C@@H](NC(=O)C(c4ccccc4)S(=O)(=O)[O-])[C@H]3SC2)cc1 (stereo partly drawn),–,-2.81% [at 17.3 µM] (inactive)
CO/N=C(\C(=O)N[C@@H]1C(=O)N2C(C(=O)O)=C(CSc3nnnn3C)CS[C@H]12)c1csc(N)n1,–,3.63% (inactive)
CNCC(=O)N[C@@H](CCCN=C(N)N)C(=O)N[C@H](C(=O)N[C@@H](Cc1ccc(O)cc1)C(=O)N[C@H](C(=O)N[C@@H](Cc1cnc[nH]1)C(=O)N1CCC[C@H]1C(=O)N[C@@H](C)C(=O)O)C(C)C)C(C)C,–,4.48% (inactive)
NC(=O)c1ccc[n+]([C@@H]2O[C@H](COP(=O)([O-])OP(=O)(O)OC[C@H]3O[C@@H](n4cnc5c(N)ncnc54)[C@H](O)[C@@H]3O)[C@@H](O)[C@H]2O)c1,–,3.04% [at 17.3 µM] (inactive)
CN(C)C=Nc1c(I)cc(I)c(CCC(=O)O)c1I,–,13.4% (inactive)
CC(C)[C@@H](N)C(=O)O,–,0.394% (inactive)
OC[C@H]1O[C@@H](O[C@H]2[C@H](O)[C@@H](O)[C@H](O)O[C@@H]2CO)[C@H](O)[C@@H](O)[C@@H]1O,–,-0.0798% (inactive)
CN=C1C=CC(=C(c2ccc(N(C)C)cc2)c2ccc(N(C)C)cc2)C=C1,20.6 µM (active),–
COc1cc2c(cc1OC)[C@@H](Cc1cc(OC)c(OC)c(OC)c1)[N+](C)(CCCOC(=O)CC/C=C/CCC(=O)OCCC[N+]1(C)CCc3cc(OC)c(OC)cc3[C@H]1Cc1cc(OC)c(OC)c(OC)c1)CC2 (stereo partly drawn),inactive,–
C=CC[N@@+]12CC[C@@]34c5ccccc5N5/C=C6/[C@H]7C[C@H]8[C@@]9(CC[N@@+]8(CC=C)C/C7=C/CO)c7ccccc7N(/C=C(/[C@@H](C[C@@H]31)/C(=C\CO)C2)[C@H]54)[C@@H]69,–,-1.61% [at 17.3 µM] (inactive)
ClC(Cl)Cl,–,-0.568% (inactive)
